Test [1] concerns the target T1, Protein deacetylase HDAC6 (Homo sapiens) (UniProt Q9UBN7).
T1 sequence (whole entry): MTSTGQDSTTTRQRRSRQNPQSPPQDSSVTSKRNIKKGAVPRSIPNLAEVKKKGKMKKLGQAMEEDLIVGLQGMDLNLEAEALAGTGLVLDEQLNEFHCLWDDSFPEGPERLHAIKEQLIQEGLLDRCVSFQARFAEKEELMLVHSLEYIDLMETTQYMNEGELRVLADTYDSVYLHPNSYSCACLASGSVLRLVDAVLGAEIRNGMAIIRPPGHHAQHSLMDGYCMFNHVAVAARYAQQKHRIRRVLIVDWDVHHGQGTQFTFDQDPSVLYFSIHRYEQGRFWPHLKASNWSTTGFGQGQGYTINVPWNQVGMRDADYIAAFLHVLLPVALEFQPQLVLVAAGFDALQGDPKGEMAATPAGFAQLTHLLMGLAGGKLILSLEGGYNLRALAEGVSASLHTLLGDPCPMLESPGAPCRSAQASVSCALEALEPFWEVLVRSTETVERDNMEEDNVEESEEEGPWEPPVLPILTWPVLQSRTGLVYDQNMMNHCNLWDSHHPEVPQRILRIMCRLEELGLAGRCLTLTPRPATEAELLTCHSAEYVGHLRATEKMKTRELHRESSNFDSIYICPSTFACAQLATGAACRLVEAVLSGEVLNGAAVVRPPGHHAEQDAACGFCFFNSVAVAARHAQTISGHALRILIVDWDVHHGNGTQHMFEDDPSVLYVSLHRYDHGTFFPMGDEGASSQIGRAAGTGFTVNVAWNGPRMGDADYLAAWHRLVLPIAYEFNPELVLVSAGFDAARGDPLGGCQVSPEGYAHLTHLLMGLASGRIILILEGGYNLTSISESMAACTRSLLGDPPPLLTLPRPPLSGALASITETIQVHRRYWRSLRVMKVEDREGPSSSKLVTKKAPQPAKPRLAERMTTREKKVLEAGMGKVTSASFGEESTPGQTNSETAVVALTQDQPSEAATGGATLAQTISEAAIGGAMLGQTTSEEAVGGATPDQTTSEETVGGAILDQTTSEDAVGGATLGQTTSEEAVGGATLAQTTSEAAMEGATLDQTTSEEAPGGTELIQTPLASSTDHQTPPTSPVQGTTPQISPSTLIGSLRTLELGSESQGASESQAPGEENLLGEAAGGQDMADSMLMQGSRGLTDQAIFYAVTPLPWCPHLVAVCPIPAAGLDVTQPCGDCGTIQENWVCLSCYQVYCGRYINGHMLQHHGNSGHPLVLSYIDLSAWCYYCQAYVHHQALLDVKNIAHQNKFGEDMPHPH
Particulars: at 10 µM.

The target in test [2] is Protein deacetylase HDAC6 (Homo sapiens) (UniProt Q9UBN7). Particulars: at 10 µM. This is another data set of the same source.

Where “and” joins values, the source holds several entries; their conditions need not be identical. Equal values may be shown once. In all, about 5,600 compounds went through this assay and about 150 (2.7%) showed an effect of 50% or more. The full list was thinned out, with strong results kept by preference.

As a reminder, the inhibition is the drop in the measured response relative to a control, in per cent. Consider `CCCCCCCCCCCCCCCC[n+]1ccn(Cc2ccccc2)c1C`, for which the inhibition in test [1] came to -2.57%.

On to `CC(=O)NC[C@H]1CN(c2ccc(-c3ccc(CNCc4cnn[nH]4)cc3)c(F)c2)C(=O)O1`, for which, in test [1], the inhibition is 0.09%.

In the case of `CCN(CC)CCn1c(=O)c(Cc2ccc(OC)cc2)nc2ccccc21`, in test [1], the inhibition was -4.21%.

`O=C(/C=C/c1cccc(S(=O)(=O)Nc2ccccc2)c1)NO`: the inhibition in test [1] came to 97.7%.

Regarding `O=C1COc2nccc(-c3ccccc3F)c2CN1Cc1cc(C(F)(F)F)cc(C(F)(F)F)c1`, the inhibition in test [1] was -5.84%.

Turning to `CCOC(=O)c1ccc(O)cc1`, the inhibition in test [1] is -0.21%.

Regarding `COc1ccc(OCC2c3cc(OC)c(OC)cc3CCN2C(=O)c2cccc(Cl)c2)cc1` (stereo not drawn), in test [1], the inhibition was -0.3%.

As to `O=C(COc1ccc(Cl)cc1)N1CCN(Cc2ccc3c(c2)OCO3)CC1`, in test [1], the inhibition turned out to be -0.58%.

For `O=C(CC(c1ccccc1)c1ccccc1)N1CCN(C(c2ccccc2)c2ccccc2)CC1`, the inhibition in test [1] amounted to -2.23%.

On to `CN[C@@H](C)C(=O)N[C@H](C(=O)N1CCC[C@H]1C(=O)Nc1sc(-c2ncco2)nc1-c1ccccc1)C1CCCCC1`, for which the inhibition in test [1] amounted to -6.76%.

Turning to `COc1cc2c(=O)c(-c3ccc(O)cc3)coc2cc1O`, the inhibition in test [1] is 96.6%.

Consider `Clc1ccc2c(N3CCN(CCCN4CCN(c5ccnc6cc(Cl)ccc56)CC4)CC3)ccnc2c1`, for which the inhibition in test [1] stood at -8.35%.

As to `Oc1cc(O)cc(O)c1`, in test [1], the inhibition is 2.03%.

With `CC(C)[C@@H](N)C(=O)O`, the inhibition in test [1] is 1.7%.

Regarding `CN(CCc1ccc(Cl)c(Cl)c1)CCN1CCCC1`, the inhibition in test [1] was 3.41%.

With `Cc1cc(N2CCOCC2)ccc1Nc1nc(NC2CCCCC2)c2nc[nH]c2n1`, the inhibition in test [1] worked out at -0.21%.

For the compound `Cc1ccc(C(=O)C(C)CN2CCCCC2)cc1` (stereo not drawn), the inhibition in test [1] was 4.79%.

`Oc1ccc(/C=C/c2cc(O)cc(O)c2)cc1`: the inhibition in test [1] was 85.4%.

As for `Nc1ccc(-c2nc3ccc(-c4nc5ccc(N)cc5[nH]4)cc3[nH]2)cc1`, the inhibition in test [1] was 0.97%.

On to `CC(=O)Nc1ccc(C(=O)Nc2ccccc2N)cc1`, for which the inhibition in test [1] came to 0.93%.

Consider `O=C(CCNNC(=O)c1ccncc1)NCc1ccccc1`, for which the inhibition in test [1] was -3.21%.

Regarding `CC(C)(C)C1CCc2c(sc(NC(=O)c3ccco3)c2C(=O)O)C1` (stereo not drawn), the inhibition in test [1] was -1.94%.

In the case of `O=C(O)/C=C\c1c[nH]cn1`, the inhibition in test [1] was -0.7%.

For `C[C@H](NCc1ccc(OCc2cccc(F)c2)cc1)C(N)=O`, in test [1], the inhibition was determined as 88.8%.

Consider `O=C(/C=C/c1ccc(O)cc1)c1ccc(O)cc1O`, for which the inhibition in test [1] was 99.7%.

Take OXALIPLATIN, CHEMBL414804: in test [2], the inhibition was -4.35%.

Regarding `CCCCc1ccc2[nH]c(NC(=O)OC)nc2c1`, the inhibition in test [1] is 15.1%.

On to `Cc1ccc(-c2ccc(C)cn2)nc1`, for which the inhibition in test [1] came out at 70.4%.

Regarding `CCOC(=O)N1c2ccc(C(F)(F)F)cc2[C@@H](N(Cc2cc(C(F)(F)F)cc(C(F)(F)F)c2)C(=O)OC)C[C@H]1CC`, the inhibition in test [1] stood at -1.4%.

Regarding `Cc1cc(SCc2sc(-c3ccc(C(F)(F)F)cc3)nc2C)ccc1OCC(=O)O`, in test [1], the inhibition turned out to be 3.31%.

For the compound `O=C(c1cc(C2CC2)on1)N(C1CCCCC1)C1CCCCC1`, the inhibition in test [1] was 9.33%.

As to `COc1cc(/C=C/c2ccc(OC)cc2OC)cc(OC)c1`, the inhibition in test [1] was 19.4%.

Turning to `O=C(O)COc1cccc(CN(Cc2ccc(-n3cccn3)cc2)S(=O)(=O)c2cccnc2)c1`, the inhibition in test [1] turned out to be 0.4%.

As to `O=C1c2ccccc2C(=O)C1c1ccccc1`, the inhibition in test [1] was 0.29%.

`O=c1c(-c2ccccc2)c1-c1ccccc1`: in test [1], the inhibition is 10.5%.

With `CC(C)(C)c1cc(C(=O)/C=C/c2ccc(C(=O)O)cc2)cc(C(C)(C)C)c1`, the inhibition in test [1] was 2.42%.

For the compound `COc1ccc(-c2cc(=O)c3c(O)cc(O[C@@H]4O[C@H](CO[C@@H]5O[C@@H](C)[C@H](O)[C@@H](O)[C@H]5O)[C@@H](O)[C@H](O)[C@H]4O)cc3o2)cc1O`, the inhibition in test [1] is 8.42%.

On to `CCOc1cc(OCC)c(C(=O)CCC(=O)O)cc1OCC`, for which the inhibition in test [1] was -6.02%.

For `CN(C)C/C=C/C(=O)Nc1ccc(C(=O)Nc2cccc(Nc3ncc(Cl)c(-c4c[nH]c5ccccc45)n3)c2)cc1`, the inhibition in test [1] was determined as -4.86%.

With `N#Cc1ccc(-c2ccc(S(=O)(=O)Nc3cccc(N)n3)cc2)cc1`, the inhibition in test [1] came to 2.23%.

With `CCCCOc1ccc(C(=O)CCN2CCCCC2)cc1`, the inhibition in test [1] was -4.56%.

In the case of `O=C(NO)c1ccc2[nH]c(=O)c(CCCc3ccccc3)nc2c1`, the inhibition in test [1] was 97.8%.

As to `O=c1oc2cc(O)ccc2s1`, the inhibition in test [1] was -3.98%.

On to `CC1CCc2c(cc(Br)c(F)c2Br)N1C=O` (stereo not drawn), for which, in test [1], the inhibition was 3.01%.

Take `COc1ccc(Cc2cnc(N)nc2N)cc1OC`: the inhibition in test [1] is -3.93%.

For the compound `Cc1cc(O)c2c(c1)C(=O)c1cccc(O)c1C2=O`, the inhibition in test [1] was 6.5%.

As for SPIRAMYCIN, CHEMBL6195749, the inhibition in test [2] was -1.63%.

Turning to `N#C/C(=C\c1ccc(O)c(O)c1)C(N)=O`, the inhibition in test [1] was 18.8%.

For the compound `Cn1nnc(-c2ccc(-c3ccc(N4C[C@H](CO)OC4=O)cc3F)cn2)n1`, the inhibition in test [1] is 86.8%.

As for `C=CC(C)(O)CCC=C(C)C` (stereo not drawn), the inhibition in test [1] was 1.97%.

As for `O=C(c1ccc2c(c1)OCO2)N1CCCCC1`, the inhibition in test [1] is -4.9%.

In the case of `COc1cc2c(NC3CCN(C)CC3)nc(N3CCCN(C)CC3)nc2cc1OCCOCCN(C)C`, the inhibition in test [1] stood at 4.62%.

Take `CC(C)NCC(O)COc1ccc(CC(N)=O)cc1` (stereo not drawn): the inhibition in test [1] is 8.69% and 11.7%.

Take `O=C(O)c1cnn(-c2nc3cc(OC(F)(F)F)c(Cl)cc3[nH]2)c1`: the inhibition in test [1] came out at 95.9%.

Regarding `COc1ccc(/C=C\c2cc(OC)c(OC)c(OC)c2)cc1O`, the inhibition in test [1] is -2.33%.

As to `O=C1[C@@H]2[C@H]3CC[C@H](C3)[C@@H]2C(=O)N1CCCCN1CCN(c2ncccn2)CC1`, in test [1], the inhibition is 6.98%.

Take `CC(=O)CC(=O)O`: the inhibition in test [1] was -2.94%.

For `COc1ccc(C(=O)c2ccccc2O)c(O)c1`, in test [1], the inhibition worked out at 6.28%.

As to `N[C@@H]1c2cccnc2[C@H](OC(=O)N2CCC(n3c(=O)[nH]c4ncccc43)CC2)CC[C@H]1c1cccc(F)c1F`, the inhibition in test [1] is -1.43%.

Turning to `CN(C)c1ccc(C(=C2C=CC(=[N+](C)C)C=C2)c2ccc(N(C)C)cc2)cc1`, the inhibition in test [1] came out at 59.7%.

As for `O=C(O)[C@H](Cc1c[nH]c2ccccc12)N1C(=O)c2ccccc2C1=O`, the inhibition in test [1] was found to be 3.67%.

On to `Cc1nc(N)sc1-c1ccnc(Nc2ccc(N3CCOCC3)cc2)n1`, for which the inhibition in test [1] amounted to 71.7%.

On to `NS(=O)(=O)C#Cc1ccccc1`, for which, in test [1], the inhibition was -5.38%.

For `O=C(Nc1ccccc1)c1cc([N+](=O)[O-])ccc1Cl`, in test [1], the inhibition is -4.52%.

For the compound `Cc1[nH]nc(C(F)(F)F)c1Cc1sc2c(c1C(=O)N1C[C@](C)(O)CO1)c(=O)n(C)c(=O)n2C(C)C`, the inhibition in test [1] is 7.6%.

On to `CCCCc1nc(-c2ccc(OCCCN(CC)CC)cc2)cn1-c1ccc(Oc2ccc(Cl)cc2)cc1`, for which the inhibition in test [1] was 9.56%.

With `O=c1ccc2c(OCCCCOc3ccccc3)c3ccoc3cc2o1`, in test [1], the inhibition is -4.23%.

For the compound `COc1cccc(-c2ccc(NC(=O)C3=C(C(=O)O)CCC3)c(F)c2)c1`, the inhibition in test [1] worked out at 94%.

For `C1Cc2[nH]nc(-c3nn[nH]n3)c2C1`, the inhibition in test [1] was -4.01%.

On to `CC(C)(C)c1cc(C(=O)/C(C#N)=N/Nc2cccc(Cl)c2)no1`, for which, in test [1], the inhibition stood at 7.67%.

Take `CCCn1c(=O)c2[nH]c(-c3cnn(Cc4cccc(C(F)(F)F)c4)c3)nc2n(CC)c1=O`: in test [1], the inhibition was 2.86%.

Regarding `CN(C)Cc1ccc(S(=O)(=O)n2ccc(/C=C/C(=O)NO)c2)cc1`, in test [1], the inhibition turned out to be 97.8%.

For `O=C(O)c1cc(=O)c2ccccc2o1`, the inhibition in test [1] came out at 10.2%.

Source of the values: ChEMBL document CHEMBL4808148, “HDAC6 screening dataset using tau-based substrate in an enzymatic assay yields selective inhibitors and activators” (2021).
